Experimental findings from PubChem BioAssay (EPA / NIEHS) are described below.

Test [1] in a line: ATG_TAL_CIS: Attagene CIS-FACTORIAL HepG2 Assay for human TAL Basal Promoter (AID 2282966).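 Note: background control endpoint measuring basal TAL promoter reporter mRNA not a specific factor.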 As to conditions: HepG2 Attagene cis-factorial TAL promoter reporter; actives raise or lower the signal. The essentials:
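Background-control endpoint: basal TAL promoter reporter transcripts in transiently transfected HepG2, measured 24 h after dosing. Read-out by RT-PCR with fluorescent primer extension and capillary electrophoresis; gain or loss of signal fitted relative to DMSO.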

A short description of test [2]: ATG_TGFb_CIS: Attagene CIS-FACTORIAL HepG2 Assay for human Transforming Growth Factor (TGF) (AID 2282967). As to conditions: HepG2 Attagene CIS TGFb reporter, mRNA transcription; actives raise or lower the signal. An outline of the steps:
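After a 24-hour incubation with compound, transfected HepG2 cells were lysed for RNA; reporter cDNA was amplified, fluorescently end-labeled and separated by CE. DMSO served as baseline for bidirectional fits.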

A short description of test [3]: ATG_VDRE_CIS: Attagene CIS-FACTORIAL HepG2 Assay for human Vitamin D Receptor Element (VDRE) (AID 2282968). As to conditions: HepG2 VDRE cis-reporter transcription, actives raise or lower the signal. The essentials:
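Steps: transfect HepG2 with multiple reporter transcription units; dose chemicals 24 h; isolate RNA; RT-PCR; label with 6-FAM primer extension; HpaI digest; capillary electrophoresis. Curves fitted both directions against DMSO.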

Test [4] addresses X-box-binding protein 1 (Homo sapiens) (UniProt P17861). The test is described as follows: ATG_Xbp1_CIS: Attagene CIS-FACTORIAL HepG2 Assay for human X-box Binding Protein 1 (XBP1) (AID 2282972). As to conditions: HepG2 XBP1 cis-element reporter, Attagene multiplex; actives raise or lower the signal. The essentials: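 Human hepatoma HepG2, cis-element reporter system, 24 h treatment; mRNA quantified by RT-PCR/CE fluorescence; fit relative to DMSO.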

Test [5] is described as follows: ATG_GAL4_TRANS: Attagene TRANS-FACTORIAL HepG2 Assay for GAL4 (Internal Marker) (AID 2282976; active = hit-call score of the fitted dose curve at least 0.9, where 1 is the maximum). As to conditions: HepG2 Attagene TRANS GAL4 internal marker reporter. An outline of the steps: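 In transfected human HepG2 liver cells dosed 24 h, GAL4 reporter mRNA serves as a baseline marker. Detection by RT-PCR with fluorescent capillary electrophoresis, activity fitted upward relative to DMSO.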

In test [6] the target is Glucocorticoid receptor (Homo sapiens) (UniProt P04150). The test is described as follows: ATG_GR_TRANS: Attagene TRANS-FACTORIAL HepG2 Assay for human Glucocorticoid Receptor (GR) (AID 2282978; active = hit-call score of the fitted dose curve at least 0.9, where 1 is the maximum;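 note: activators score as hits since higher reporter transcript over DMSO is fitted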). As to conditions: HepG2 Attagene TRANS GR reporter, mRNA transcription. An outline of the steps: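 Measurement of GAL4-UAS-driven reporter mRNA in human HepG2 liver cells 24 h post-dosing, using RT-PCR with fluorescent labelling and capillary electrophoresis; the transfected constructs report exogenous NR-GAL4 chimera activity, fitted upward against DMSO.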

The target of test [7] is Oxysterols receptor LXR-alpha (Homo sapiens) (UniProt Q13133). The test is described as follows: ATG_LXRa_TRANS: Attagene TRANS-FACTORIAL HepG2 Assay for human Liver X Receptor alpha (LXRa) (AID 2282980; active = hit-call score of the fitted dose curve at least 0.9, where 1 is the maximum). As to conditions: HepG2 Attagene TRANS reporter, LXRa transactivation. The essentials: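 Chemical-induced reporter mRNA measured by RT-PCR with fluorescent labelling and capillary electrophoresis after 24 h dosing of transiently transfected HepG2 cells expressing exogenous NR-Gal4 chimeras; increases scored against DMSO baseline.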

Test [8] addresses Hepatocyte nuclear factor 4-alpha (Homo sapiens) (UniProt P41235). The test is described as follows: ATG_HNF4a_TRANS: Attagene TRANS-FACTORIAL HepG2 Assay for human Hepatocyte Nuclear Factor 4 alpha (HNF4a) (AID 2282982; active = hit-call score of the fitted dose curve at least 0.9, where 1 is the maximum). The following applies: HepG2 HNF4a transactivation reporter, mRNA readout. The essentials: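 In this trans-factorial format, a chimeric HNF4a-GAL4 fusion drives a GAL4-UAS reporter in transfected HepG2 liver cells. After 24 h treatment, reporter mRNA induction is measured by RT-PCR with capillary electrophoresis, relative to DMSO.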

The nature of test [9]: ATG_M_06_TRANS: Attagene TRANS-FACTORIAL HepG2 Assay for M06 Transcription Factor (Internal Marker) (AID 2282983; active = hit-call score of the fitted dose curve at least 0.9, where 1 is the maximum). As to conditions: HepG2 Attagene TRANS M06 internal marker reporter. The essentials: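 Background-control reporter readout: after 24 h chemical exposure of transiently transfected HepG2 (GAL4-UAS reporter units), mRNA quantified by RT-PCR with fluorescent labeling and capillary electrophoresis. Gain-of-signal fitting against DMSO baseline.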

Test [10] in a line: ATG_M_32_TRANS: Attagene TRANS-FACTORIAL HepG2 Assay for M32 Transcription Factor (Internal Marker) (AID 2282984; active = hit-call score of the fitted dose curve at least 0.9, where 1 is the maximum). The following applies: HepG2 Attagene TRANS M32 internal marker reporter. The essentials: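 After 24 h dosing of transfected HepG2 cells, total RNA was reverse-transcribed, reporter sequences PCR-amplified, 6-FAM labelled by primer extension and HpaI-digested before capillary electrophoresis. Signal increase over DMSO was fitted.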

Test [11] deals with Nuclear receptor subfamily 4 group A member 2 (Homo sapiens) (UniProt P43354). The test is described as follows: ATG_NURR1_TRANS: Attagene TRANS-FACTORIAL HepG2 Assay for human Nuclear Receptor Related Protein 1 (NURR1) (AID 2282985; active = hit-call score of the fitted dose curve at least 0.9, where 1 is the maximum). As to conditions: HepG2 Attagene TRANS reporter, mRNA readout. An outline of the steps: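 Chimeric NR-Gal4 fusion activity measured in HepG2 after 24 h treatment. Reporter transcripts detected by RT-PCR and capillary electrophoresis fluorescence; positive-direction curve fitting against DMSO.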

The target in test [12] is Transcriptional activator Myb (Homo sapiens) (UniProt P10242). The test is described as follows: ATG_Myb_CIS: Attagene CIS-FACTORIAL HepG2 Assay for human Myeloblastosis (Myb) Proto-Oncogene Transcription Factor (AID 2282986). The following applies: HepG2 Attagene CIS-FACTORIAL Myb reporter transcription; actives raise or lower the signal. The essentials:
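Fluorescence signals from capillary electrophoresis of RT-PCR-amplified reporter cDNA give the read-out. Cells: HepG2 transfected with multiple cis-regulated reporter units. Exposure lasts 24 hours; DMSO defines baseline for gain or loss of signal.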

For test [13], the target named is Nuclear respiratory factor 1 (Homo sapiens) (UniProt Q16656). The test is described as follows: ATG_NRF1_CIS: Attagene CIS-FACTORIAL HepG2 Assay for human Nuclear Respiratory Factor 1 (NRF1) Orphan Gene (AID 2282987). As to conditions: HepG2 NRF1 cis-element reporter, Attagene multiplex; actives raise or lower the signal. An outline of the steps:
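Transcriptional reporter readout, one component of a 52-endpoint multiplexed HepG2 panel. Exposure 24 h; mRNA detected via RT-PCR and fluorescent capillary electrophoresis; fitting in both directions against DMSO.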

A short description of test [14]: ATG_M_19_TRANS: Attagene TRANS-FACTORIAL HepG2 Assay for M19 Transcription Factor (Internal Marker) (AID 2282974; active = hit-call score of the fitted dose curve at least 0.9, where 1 is the maximum). The following applies: HepG2 Attagene TRANS-FACTORIAL M19 internal marker reporter. The essentials: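 Measured here: internal-marker reporter transcript from HepG2 cells transfected with MRTUs, harvested at 24 h. cDNA PCR products were 6-FAM labelled by primer extension, cut with HpaI for 2 h at 37 C, and resolved by CE.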

Test [15] concerns the target Bile acid receptor (Homo sapiens) (UniProt Q96RI1). Put plainly: ATG_FXR_TRANS: Attagene TRANS-FACTORIAL HepG2 Assay for Farnesoid X Receptor (FXR) (AID 2282979; active = hit-call score of the fitted dose curve at least 0.9, where 1 is the maximum;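 note: hits raise reporter mRNA above DMSO so AC50 marks FXR activation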). As to conditions: HepG2 Attagene TRANS FXR-GAL4 reporter transcription. The essentials:
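Reporter transcripts from transfected HepG2 cells were measured 24 h after dosing, using RT-PCR with capillary electrophoresis of 6-FAM-labelled fragments. The read-out reflects activity of exogenous FXR-Gal4 chimera on GAL4-UAS units, with induction relative to DMSO.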

The target in test [16] is Oxysterols receptor LXR-beta (Homo sapiens) (UniProt P55055). Put plainly: ATG_LXRb_TRANS: Attagene TRANS-FACTORIAL HepG2 Assay for human Liver X Receptor beta (LXRb) (AID 2282981; active = hit-call score of the fitted dose curve at least 0.9, where 1 is the maximum). The following applies: HepG2 Attagene TRANS GAL4-LXRb reporter, mRNA. The essentials: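 Measures induction of a Gal4-driven reporter transcript in HepG2 cells expressing an exogenous LXRb-Gal4 fusion. Cells are exposed to compound for 24 h before RNA isolation and RT-PCR with capillary electrophoresis detection.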

What is called AC50 is the concentration at which the activity in the assay is half-maximal.

Results filed as inconclusive are left out. The source made the active and inactive calls. Rule for the calls, unless noted: active = hit-call score of the fitted dose curve at least 0.9, where 1 is the maximum; inactive = score below 0.9.

Chain of X-box-binding protein 1 (Homo sapiens) (P17861 whole entry, looked up): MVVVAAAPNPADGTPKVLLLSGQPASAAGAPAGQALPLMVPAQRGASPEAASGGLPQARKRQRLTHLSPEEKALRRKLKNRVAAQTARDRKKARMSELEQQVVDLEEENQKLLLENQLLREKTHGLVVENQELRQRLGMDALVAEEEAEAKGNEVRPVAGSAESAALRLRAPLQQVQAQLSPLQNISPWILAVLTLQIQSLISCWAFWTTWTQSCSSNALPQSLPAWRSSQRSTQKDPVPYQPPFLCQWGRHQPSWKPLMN
Chain of Oxysterols receptor LXR-alpha (Homo sapiens) (Q13133 whole entry, looked up, the tested form may be a part): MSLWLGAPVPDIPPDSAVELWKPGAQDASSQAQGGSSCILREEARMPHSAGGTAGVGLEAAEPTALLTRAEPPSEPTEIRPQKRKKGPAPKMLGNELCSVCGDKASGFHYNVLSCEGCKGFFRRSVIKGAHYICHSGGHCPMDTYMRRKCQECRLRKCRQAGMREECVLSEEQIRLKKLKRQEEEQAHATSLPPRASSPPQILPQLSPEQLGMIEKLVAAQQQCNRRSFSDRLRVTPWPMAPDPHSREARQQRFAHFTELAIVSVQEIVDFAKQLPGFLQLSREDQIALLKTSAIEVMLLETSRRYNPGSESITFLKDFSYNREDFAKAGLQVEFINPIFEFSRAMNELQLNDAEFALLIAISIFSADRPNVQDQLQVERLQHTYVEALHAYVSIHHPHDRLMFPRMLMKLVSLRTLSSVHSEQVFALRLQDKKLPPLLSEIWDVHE
Chain of Transcriptional activator Myb (Homo sapiens) (P10242 whole entry, looked up): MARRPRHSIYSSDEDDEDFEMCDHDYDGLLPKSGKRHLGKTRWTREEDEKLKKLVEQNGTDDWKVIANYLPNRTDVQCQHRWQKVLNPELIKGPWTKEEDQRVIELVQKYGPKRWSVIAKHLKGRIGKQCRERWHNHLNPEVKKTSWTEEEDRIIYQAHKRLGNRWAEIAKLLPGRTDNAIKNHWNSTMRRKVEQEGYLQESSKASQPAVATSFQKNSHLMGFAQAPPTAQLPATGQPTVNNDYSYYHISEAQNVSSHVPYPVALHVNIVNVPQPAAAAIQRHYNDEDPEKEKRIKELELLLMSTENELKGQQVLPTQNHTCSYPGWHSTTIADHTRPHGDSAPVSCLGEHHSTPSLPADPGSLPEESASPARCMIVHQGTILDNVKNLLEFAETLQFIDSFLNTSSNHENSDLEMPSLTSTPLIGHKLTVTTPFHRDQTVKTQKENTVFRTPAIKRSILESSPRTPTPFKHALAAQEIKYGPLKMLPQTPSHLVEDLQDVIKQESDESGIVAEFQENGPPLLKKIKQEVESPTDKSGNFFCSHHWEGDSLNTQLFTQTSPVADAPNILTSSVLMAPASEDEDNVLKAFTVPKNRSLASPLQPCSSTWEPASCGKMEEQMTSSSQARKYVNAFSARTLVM
Chain of Nuclear receptor subfamily 4 group A member 2 (Homo sapiens) (P43354 whole entry, looked up, the tested form may be a part): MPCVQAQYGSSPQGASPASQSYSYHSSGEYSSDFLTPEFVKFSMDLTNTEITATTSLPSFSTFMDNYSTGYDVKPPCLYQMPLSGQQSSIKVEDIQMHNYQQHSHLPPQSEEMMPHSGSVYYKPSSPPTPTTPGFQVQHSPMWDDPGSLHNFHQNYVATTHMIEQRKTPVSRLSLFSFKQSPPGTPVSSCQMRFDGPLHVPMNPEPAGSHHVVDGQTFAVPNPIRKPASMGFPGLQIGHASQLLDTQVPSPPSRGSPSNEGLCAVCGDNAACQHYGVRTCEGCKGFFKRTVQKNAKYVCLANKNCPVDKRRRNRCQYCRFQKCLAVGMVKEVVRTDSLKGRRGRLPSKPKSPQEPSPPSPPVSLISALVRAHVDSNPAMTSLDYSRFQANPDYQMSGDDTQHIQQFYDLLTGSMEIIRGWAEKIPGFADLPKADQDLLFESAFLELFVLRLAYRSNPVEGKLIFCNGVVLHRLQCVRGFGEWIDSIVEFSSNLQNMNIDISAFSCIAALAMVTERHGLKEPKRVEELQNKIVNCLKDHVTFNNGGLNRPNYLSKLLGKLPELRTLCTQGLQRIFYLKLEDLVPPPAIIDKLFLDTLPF
Chain of Bile acid receptor (Homo sapiens) (Q96RI1 whole entry, looked up, the tested form may be a part): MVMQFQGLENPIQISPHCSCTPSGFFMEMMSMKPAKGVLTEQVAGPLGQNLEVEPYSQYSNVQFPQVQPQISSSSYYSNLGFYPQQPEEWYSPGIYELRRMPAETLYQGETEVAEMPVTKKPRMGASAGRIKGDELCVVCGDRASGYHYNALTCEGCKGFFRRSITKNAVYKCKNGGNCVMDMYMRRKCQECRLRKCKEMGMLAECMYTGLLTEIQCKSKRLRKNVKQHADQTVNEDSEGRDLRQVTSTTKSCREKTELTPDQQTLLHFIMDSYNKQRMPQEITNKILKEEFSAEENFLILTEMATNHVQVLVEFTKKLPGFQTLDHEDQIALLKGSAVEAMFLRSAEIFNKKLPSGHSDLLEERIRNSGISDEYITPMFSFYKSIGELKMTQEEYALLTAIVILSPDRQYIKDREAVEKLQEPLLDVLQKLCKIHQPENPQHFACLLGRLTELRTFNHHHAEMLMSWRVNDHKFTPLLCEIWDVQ
Chain of Glucocorticoid receptor (Homo sapiens) (P04150 whole entry, looked up, the tested form may be a part): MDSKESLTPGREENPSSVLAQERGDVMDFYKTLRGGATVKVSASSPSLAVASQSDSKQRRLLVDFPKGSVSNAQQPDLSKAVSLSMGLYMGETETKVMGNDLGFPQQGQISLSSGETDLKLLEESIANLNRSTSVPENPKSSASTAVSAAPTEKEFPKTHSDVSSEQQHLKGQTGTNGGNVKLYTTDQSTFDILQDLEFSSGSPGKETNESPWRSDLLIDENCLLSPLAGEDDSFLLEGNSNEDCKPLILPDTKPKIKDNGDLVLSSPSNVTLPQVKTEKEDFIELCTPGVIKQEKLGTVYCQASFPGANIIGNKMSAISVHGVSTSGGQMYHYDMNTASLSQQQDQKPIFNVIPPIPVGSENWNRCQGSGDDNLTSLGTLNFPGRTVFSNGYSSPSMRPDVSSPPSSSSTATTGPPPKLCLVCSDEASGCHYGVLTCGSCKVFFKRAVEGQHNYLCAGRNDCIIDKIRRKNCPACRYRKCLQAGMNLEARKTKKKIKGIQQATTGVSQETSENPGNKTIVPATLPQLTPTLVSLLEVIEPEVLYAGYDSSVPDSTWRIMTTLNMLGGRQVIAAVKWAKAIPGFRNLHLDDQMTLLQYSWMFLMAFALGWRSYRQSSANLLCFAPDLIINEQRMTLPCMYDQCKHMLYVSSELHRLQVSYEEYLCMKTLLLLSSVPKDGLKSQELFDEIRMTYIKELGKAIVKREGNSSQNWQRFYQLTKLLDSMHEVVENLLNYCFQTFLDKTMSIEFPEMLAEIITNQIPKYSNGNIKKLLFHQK
Chain of Hepatocyte nuclear factor 4-alpha (Homo sapiens) (P41235 whole entry, looked up, the tested form may be a part): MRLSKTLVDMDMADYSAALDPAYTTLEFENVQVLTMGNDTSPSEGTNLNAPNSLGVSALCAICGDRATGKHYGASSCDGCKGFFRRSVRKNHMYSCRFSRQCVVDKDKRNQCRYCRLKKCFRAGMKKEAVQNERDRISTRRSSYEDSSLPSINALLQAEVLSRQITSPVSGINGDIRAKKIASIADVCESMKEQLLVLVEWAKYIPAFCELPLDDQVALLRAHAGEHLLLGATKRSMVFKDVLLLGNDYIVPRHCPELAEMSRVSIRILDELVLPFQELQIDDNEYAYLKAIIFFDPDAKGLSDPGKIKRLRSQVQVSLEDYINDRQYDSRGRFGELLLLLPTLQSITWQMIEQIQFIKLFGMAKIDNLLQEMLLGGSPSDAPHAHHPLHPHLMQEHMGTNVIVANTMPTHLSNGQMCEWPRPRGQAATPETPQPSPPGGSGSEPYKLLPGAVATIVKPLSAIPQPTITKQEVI
Chain of Oxysterols receptor LXR-beta (Homo sapiens) (P55055 whole entry, looked up, the tested form may be a part): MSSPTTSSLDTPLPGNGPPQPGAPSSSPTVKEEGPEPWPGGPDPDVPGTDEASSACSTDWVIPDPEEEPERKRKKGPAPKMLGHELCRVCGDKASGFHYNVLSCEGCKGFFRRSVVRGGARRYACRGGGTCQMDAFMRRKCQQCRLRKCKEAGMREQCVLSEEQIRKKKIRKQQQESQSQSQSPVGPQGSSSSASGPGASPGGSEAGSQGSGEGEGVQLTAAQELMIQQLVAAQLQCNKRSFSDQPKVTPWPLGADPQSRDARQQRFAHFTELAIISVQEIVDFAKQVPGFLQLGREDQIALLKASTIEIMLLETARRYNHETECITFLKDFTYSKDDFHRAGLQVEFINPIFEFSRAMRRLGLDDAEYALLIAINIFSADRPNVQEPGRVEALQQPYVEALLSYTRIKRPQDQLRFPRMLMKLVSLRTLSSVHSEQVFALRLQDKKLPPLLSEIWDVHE
Chain of Nuclear respiratory factor 1 (Homo sapiens) (Q16656 whole entry, looked up): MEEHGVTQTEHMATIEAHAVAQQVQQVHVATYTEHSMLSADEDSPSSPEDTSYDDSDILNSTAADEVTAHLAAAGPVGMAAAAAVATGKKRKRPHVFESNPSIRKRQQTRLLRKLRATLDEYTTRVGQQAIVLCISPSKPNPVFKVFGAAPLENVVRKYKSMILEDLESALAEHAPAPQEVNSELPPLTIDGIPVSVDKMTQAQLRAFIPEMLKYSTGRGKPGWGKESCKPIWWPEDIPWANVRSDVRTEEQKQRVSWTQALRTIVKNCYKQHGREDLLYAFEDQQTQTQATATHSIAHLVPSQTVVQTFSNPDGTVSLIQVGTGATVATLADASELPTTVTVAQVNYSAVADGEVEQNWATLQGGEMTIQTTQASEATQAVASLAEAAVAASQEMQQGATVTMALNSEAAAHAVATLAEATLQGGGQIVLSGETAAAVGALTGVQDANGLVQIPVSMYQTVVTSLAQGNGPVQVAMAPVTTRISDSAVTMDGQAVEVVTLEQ

On to `C=CC[N+](C)(C)CC=C`, for which the molecule was classed as inactive in test [1], in test [2], in test [3], in [4], in test [5] and in test [6]. Besides, the outcome in [7], in test [8], in test [9], in test [10], in test [11] and in test [12] was inactive. Also, the molecule was classed as inactive in [13].

For the molecule `CCCCO`, the molecule was called inactive in [1], in test [2], in test [3], in test [4], in test [14] and in [5]. Also, the result in test [15], in [8], in test [10], in test [12] and in test [13] was inactive.

As to `COc1ccc(O)cc1`, the molecule was classed as inactive in test [1], in test [2], in test [3], in test [4], in [14] and in [5]. In addition, the outcome in test [7], in [16], in test [10], in test [11], in [12] and in test [13] was inactive.

With `CN(C)c1ccc(O)c2c1C[C@H]1C[C@H]3[C@H](N(C)C)C(=O)C(C(N)=O)=C(O)[C@@]3(O)C(=O)C1=C2O`, the call in test [1], in [2], in test [3], in test [4], in [14] and in test [5] was inactive. Also, the molecule was classed as inactive in [6], in test [16], in test [11], in test [12] and in test [13].

Consider `C=C(C)C(=O)NCCCN(C)C`, for which the molecule was classed as inactive in test [1], in test [2], in test [3], in test [4], in test [14] and in test [5]. In addition, the call in test [16], in [8], in test [12] and in [13] was inactive.

Regarding `CCC(=O)/C=C/C1C(C)=CCCC1(C)C` (centres undefined), the molecule was classed as inactive in [1], in test [2], in test [3], in test [4], in test [5] and in [6]. The outcome in test [15], in [7], in test [16], in test [8], in test [10] and in test [11] was inactive. The result in test [12] and in test [13] was inactive.

As to `CO[Si](CCCn1c(=O)n(CCC[Si](OC)(OC)OC)c(=O)n(CCC[Si](OC)(OC)OC)c1=O)(OC)OC`, the outcome in test [1], in test [2], in test [3], in test [4], in test [14] and in [5] was inactive. Also, the outcome in [8], in test [9], in test [10], in test [12] and in test [13] was inactive.

Regarding `C=CC(=O)NCOCC(C)C`, the outcome in [1], in test [2], in test [4], in test [14], in [15] and in test [8] was inactive. The outcome in test [9], in test [10], in [11], in test [12] and in test [13] was inactive. Besides, the concentration at half-maximal activity (AC50) in [3] is 34.3 µM (active).
